Screens: PubChem BioAssay, National Center for Advancing Translational Sciences (NCATS)
Tau fibril FP: inhibitors of human tau fibril formation. P10636. Potency, µM (top dose mostly 57.7 µM), usual class: inhibitors. hit rate 0.39% among 280,000. K18 P301L tau heparin fibrillization, Alexa594 FP, 6 h. AID 1468; further: nearly all actives have a fitted effect of over 55% in size
Target sequence (P10636 561-689 P618L limits assumed): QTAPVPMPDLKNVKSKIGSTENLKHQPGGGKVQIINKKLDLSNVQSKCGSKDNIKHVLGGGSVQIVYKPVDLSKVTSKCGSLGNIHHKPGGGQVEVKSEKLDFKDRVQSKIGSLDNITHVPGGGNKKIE
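Human K18 P301L fragment (15 uM unlabeled plus 0.24 uM Alexa 594-labeled) in 100 mM sodium acetate pH 7 with compound, aggregation induced by 20 uM heparin for 6 hr at 37 C. ThT (30 uM) added for 1 hr, then Alexa 594 FP read.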
Sfp inh: blocks B. subtilis Sfp PPTase activity | Q9F4F7 | Biochemical Sfp PPTase activity, qHTS | Potency, µM, actives largely listed as inhibitors | hit rate 3.5% among 310,000 | AID 1490;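 further: the enzyme is Sfp with the accession as filed and its product quenches rhodamine fluorescence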
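With Hepes-Na pH 7.6 buffer containing 10 mM MgCl2, Sfp (15 nM) modified BHQ-2-YbbR (12.5 uM) using rhodamine-CoA (5 uM). Two reads 30 minutes apart at 525/598 nm yielded each well's rate.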
Tau fibril ThT: inhibitors of human tau fibril formation, thioflavin T binding. Potency, µM (top dose mostly 57.4 µM), hits mostly inhibitors. hit rate 2.1% among 270,000. P10636. recombinant tau K18 P301L, heparin-induced fibrillization, ThT fluorescence. AID 1460; further: nearly all actives have a fitted effect of over 55% in size
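K18 P301L tau (15 uM + 0.24 uM Alexa 594-tagged), heparin 20 uM, NaOAc pH 7, 6 h 37 C; ThT 30 uM, 1 h RT, ex 450/em 510 nm.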
G9a block: blocks human histone lysine methyltransferase G9a; G9a H3K9 monomethylation, AlphaScreen, 2 h; Potency, µM (doses to about 102 µM), most hits filed as inhibitors; hit rate 8.8% among 350,000; AID 504332; further: nearly all actives have a fitted effect of over 75% in size
Target sequence (Q96KQ7 913-1193 limits assumed): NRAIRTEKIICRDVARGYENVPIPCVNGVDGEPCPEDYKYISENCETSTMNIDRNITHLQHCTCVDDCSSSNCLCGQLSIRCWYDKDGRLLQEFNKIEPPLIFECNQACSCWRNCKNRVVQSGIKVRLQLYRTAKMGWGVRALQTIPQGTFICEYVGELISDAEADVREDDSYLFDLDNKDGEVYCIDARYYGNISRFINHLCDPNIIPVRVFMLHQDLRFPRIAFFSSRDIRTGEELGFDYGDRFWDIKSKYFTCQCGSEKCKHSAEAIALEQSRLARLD
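Methyltransferase reactions run at room temperature for 2 h (20 nM enzyme, 500 nM biotin-H3K9 peptide, 20 uM SAM) after a 15 min compound preincubation; product detected by AlphaScreen beads and anti-H3K9me1 antibody.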
Tau fluor counter: counter-screen for tau fibril formation inhibitors; AID 1463; Potency, µM (doses to about 57.7 µM); hit rate 0.93% among 280,000; tau K18 P301L Alexa594 fluorescence, heparin fibrillization; further: nearly all actives have a fitted effect of over 55% in size
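Human tau K18 P301L (15 uM unlabeled, 0.24 uM Alexa 594-labeled) in 100 mM sodium acetate pH 7 with 20 uM heparin, 6 hr at 37 C. ThT 30 uM added, 1 hr ambient; Alexa 594 FP and total fluorescence read at 555/632 nm.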
FBPA coupling cs: coupling enzyme interference in Giardia aldolase counter-screen | coupling enzyme system counterscreen, AmpLite Red fluorescence | activity change, negative = inhibition, % at 58.2 µM, hits read low | hit rate 0.67% among 290,000 | AID 2472; in the data active means activity change below about -30%
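Fluorescence at 525 nm excitation and 598 nm emission measured inhibition of the coupled detection system without aldolase. Compounds (at 57.5 uM final) were preincubated 10 min at room temperature with coupling enzyme reagent before a 20 min substrate/AmpLite Red step.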
Of the large screens only hits and unclear results are named; the others gave an inactive call; ! = a repeat was not active; [ ] = another dose, or the depositor's remark. Hits are enriched below; roughly 11% of the tested compounds scored in any of these assays. Unless noted, the call rests on the fitted dose curve; in most records, active means well fitted curve in the direction sought with a large enough effect; inconclusive means small, poorly fitted or top-dose-only effect, or another doubt; inactive means no such curve, though single readings can be large; an effect the other way counts as inactive or inconclusive.

CCn1c(SCC(=O)Nc2nc(-c3ccccc3)cs2)nnc1-c1ccccc1	G9a block inconclusive
Cc1c(C(=O)Nc2cccc(C(F)(F)F)c2)oc2ccc(S(=O)(=O)N(C)C3CCCCC3)cc12	Tau fibril FP inconclusive (no result: Sfp inh, FBPA coupling cs)
O=[N+]([O-])/C(C(Cl)=C(Cl)Cl)=C(\Sc1ccccc1)N1CCCCC1	Tau fibril FP inconclusive, Tau fibril ThT 25µM, G9a block 40µM
O=C1CCN(Cc2ccc(O)cc2)CCN1[C@H](CO)c1ccccc1	none (no result: Tau fibril FP, Tau fibril ThT, G9a block, Tau fluor counter)
COc1ccc(CN(Cc2ccc(C(=O)O)cc2)C(=S)Nc2ccccc2C)cc1OC	G9a block 45µM
COc1ccc(S(=O)(=O)N2CCC(C(=O)Nc3ccc(Oc4ccccc4)cc3)CC2)cc1OC	Tau fibril FP inconclusive, Tau fluor counter inconclusive (no result: Sfp inh, FBPA coupling cs)
Cc1ccc(Nc2nnc(SCC(=O)c3ccc(O)cc3O)s2)cc1	G9a block 31.6µM (no result: Tau fibril FP, Tau fibril ThT, Tau fluor counter)
Cc1ccc(NC(=O)c2c(F)cccc2Cl)cc1S(=O)(=O)N1CCOCC1	none (no result: Tau fibril FP, Sfp inh, Tau fibril ThT, Tau fluor counter, FBPA coupling cs)
O=C(COc1ccc(Br)cc1)NNC(=S)NC(=O)c1ccccc1[N+](=O)[O-]	G9a block inconclusive
CCN1C(=O)/C(=C\c2cn(CCC#N)nc2-c2ccc(F)cc2)SC1=S	Tau fibril FP inconclusive, Sfp inh inconclusive, Tau fibril ThT inconclusive, G9a block 35µM, Tau fluor counter inconclusive
CCN1CCN(C2=NC(=O)/C(=C/c3ccc(C)o3)S2)CC1	Sfp inh 16µM, Tau fibril ThT inconclusive, G9a block 32µM, FBPA coupling cs -34
CC[n+]1c(/C=C/c2ccc(OC(C)=O)c(OC)c2)ccc2ccccc21	G9a block 25.1µM (no result: Tau fibril FP, Tau fibril ThT, Tau fluor counter)
O=C(Cn1cncn1)NCCCc1ccccc1	none
COc1ccccc1NC(C)C(=O)N/N=C/c1ccccc1OCc1cccc(Br)c1 (centres undefined)	Tau fibril ThT inconclusive, G9a block 50µM
COCC(=O)N1CCC2(CC1)CN(C(=O)Nc1ccccc1)C2	none (no result: Tau fibril FP, Tau fibril ThT, Tau fluor counter)
O=C(N/N=C/c1ccccn1)C(O)c1ccccc1 (centres undefined)	Sfp inh inconclusive, G9a block 0.71µM (no result: Tau fibril ThT)
N#Cc1c2n(c(=S)n(-c3ccccc3[N+](=O)[O-])c1=O)CCCCC2	Sfp inh inconclusive, G9a block 40µM
COc1ccc(N(CC(=O)N2CCN(Cc3ccccc3)CC2)S(C)(=O)=O)cc1Cl	none (no result: Tau fibril FP, Tau fibril ThT, G9a block, Tau fluor counter)
COc1ccc2cc(C)c3nnc(SCC(=O)Nc4cc(OC)c(OC)cc4C(=O)O)n3c2c1	G9a block 40µM
CCCCCNC(=O)c1ccc2c(=O)[nH]c3c(C(=O)NCC4CCCO4)sc(=S)n3c2c1 (centres undefined)	Sfp inh 50µM, Tau fibril ThT 14µM, G9a block inconclusive
O=C(Nc1cc(S(=O)(=O)N2CCOCC2)ccc1N1CCOCC1)c1cccs1	none (no result: Tau fibril FP, Sfp inh, Tau fibril ThT, Tau fluor counter, FBPA coupling cs)
Cc1ccc2c(c1)C(=O)C1(O)CCN(c3ccccc3)C1=N2 (centres undefined)	Tau fibril ThT 7.9µM!
O=C(/C=C/c1ccc(Br)o1)NC(c1ccccc1)c1ccccc1	Sfp inh 20µM, G9a block 18µM
Fc1cccc(Cl)c1CNc1n[nH]c(-c2ccco2)n1	Tau fibril FP inconclusive (no result: Sfp inh, FBPA coupling cs)
COc1ccc(OC)c(NC(=O)NCCCCc2ccccc2)c1	none (no result: Tau fibril FP, Tau fibril ThT, G9a block, Tau fluor counter)
c1ccc2nc(-c3ccc4c(c3)OCO4)ccc2c1	Tau fibril ThT inconclusive
COc1cc(/C=C(\C#N)c2nc3ccccc3[nH]2)ccc1OCc1cccc(C(F)(F)F)c1	Tau fibril FP inconclusive, Tau fibril ThT inconclusive, Tau fluor counter inconclusive (no result: Sfp inh, FBPA coupling cs)
COc1ccc(NC2CCCN(C(=O)CCc3cn[nH]c3)C2)cc1 (centres undefined)	none (no result: Tau fibril FP, Tau fibril ThT, Tau fluor counter)
O=C(CN(Cc1ccccc1)C1=NCCS1)c1ccc(Cl)cc1	Tau fibril FP inconclusive, G9a block 45µM
CCOC(=O)C1CCN(C(=O)c2cc3c(=O)n4ccccc4nc3n2C)CC1	none
O=C1Cc2c([nH]c3ccc(Br)cc23)-c2ccccc2N1	G9a block 40µM, Tau fluor counter inconclusive
CCO/C([O-])=N/c1sn[n+](C)c1C	none
COc1ccccc1CCNC(=O)C(=O)NCC(c1cccs1)S(=O)(=O)c1ccc(C)cc1 (centres undefined)	none (no result: Sfp inh, FBPA coupling cs)
COc1cccc(N2CCN(C(=O)c3cc4cc(Cl)ccc4[nH]3)CC2)c1	G9a block 71µM (no result: Tau fibril FP, Tau fibril ThT, Tau fluor counter)
O=C1c2oc3ccccc3c(=O)c2C(c2cccc(O)c2)N1CCCN1CCOCC1 (centres undefined)	G9a block 89.1µM
c1ccc(C(CN2CCOCC2)c2ccccc2)cc1	G9a block 25µM
C=CCN(CC=C)CCOc1ccc(C)cc1[N+](=O)[O-]	Sfp inh inconclusive, G9a block 13µM
